The supplement of paper PMC12819154, “High-throughput peptide-centric local stability assay extends protein–ligand identification to membrane proteins, tissues and bacteria” (Nature Structural & Molecular Biology, 2025)

compound: CN[C@@H]1C[C@H]2O[C@@](C)([C@@H]1OC)n1c3ccccc3c3c4c(c5c6ccccc6n2c5c31)C(=O)NC4 [staurosporine]; assay: log2 fold change of tryptic peptide abundance, ligand vs vehicle (limited proteolysis) (log2 ratio); higher = more trypsin-susceptible (destabilized); settings: ligand concentration: 20 uM; sample: mouse liver crude lysate; replicate design: treated separately

Sequence of UniProt Q99MK8 (Q99MK8 whole entry): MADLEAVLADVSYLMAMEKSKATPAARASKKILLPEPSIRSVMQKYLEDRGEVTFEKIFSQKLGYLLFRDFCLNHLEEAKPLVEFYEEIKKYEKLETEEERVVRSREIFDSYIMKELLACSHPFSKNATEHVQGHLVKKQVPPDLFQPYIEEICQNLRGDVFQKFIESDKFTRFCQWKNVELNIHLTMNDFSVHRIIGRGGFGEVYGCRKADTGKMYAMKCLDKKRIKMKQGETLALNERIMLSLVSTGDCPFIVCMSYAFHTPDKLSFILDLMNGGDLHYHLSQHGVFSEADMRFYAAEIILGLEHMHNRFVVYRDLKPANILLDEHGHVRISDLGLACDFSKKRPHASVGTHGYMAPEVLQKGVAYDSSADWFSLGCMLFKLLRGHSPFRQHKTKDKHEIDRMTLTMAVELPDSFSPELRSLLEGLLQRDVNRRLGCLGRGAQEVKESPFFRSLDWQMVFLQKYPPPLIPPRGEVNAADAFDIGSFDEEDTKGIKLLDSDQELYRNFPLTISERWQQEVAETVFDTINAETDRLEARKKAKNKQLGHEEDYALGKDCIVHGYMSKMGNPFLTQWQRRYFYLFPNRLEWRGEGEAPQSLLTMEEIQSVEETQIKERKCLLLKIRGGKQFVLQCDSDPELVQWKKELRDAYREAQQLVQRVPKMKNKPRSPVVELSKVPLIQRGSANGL
Sequence of UniProt Q04899 (Q04899 whole entry): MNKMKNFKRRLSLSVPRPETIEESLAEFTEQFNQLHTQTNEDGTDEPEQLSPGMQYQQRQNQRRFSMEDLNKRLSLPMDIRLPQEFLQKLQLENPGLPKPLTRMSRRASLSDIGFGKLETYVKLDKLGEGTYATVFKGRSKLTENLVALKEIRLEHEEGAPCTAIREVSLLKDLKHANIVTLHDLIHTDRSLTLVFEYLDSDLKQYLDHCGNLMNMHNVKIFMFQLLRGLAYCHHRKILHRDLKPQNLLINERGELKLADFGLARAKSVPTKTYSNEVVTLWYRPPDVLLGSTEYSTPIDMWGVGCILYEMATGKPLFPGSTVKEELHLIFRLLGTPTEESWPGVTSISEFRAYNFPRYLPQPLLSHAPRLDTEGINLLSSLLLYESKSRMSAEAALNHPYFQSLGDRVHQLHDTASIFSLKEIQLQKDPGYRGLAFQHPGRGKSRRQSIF
Sequence of UniProt P14576 (P14576 whole entry): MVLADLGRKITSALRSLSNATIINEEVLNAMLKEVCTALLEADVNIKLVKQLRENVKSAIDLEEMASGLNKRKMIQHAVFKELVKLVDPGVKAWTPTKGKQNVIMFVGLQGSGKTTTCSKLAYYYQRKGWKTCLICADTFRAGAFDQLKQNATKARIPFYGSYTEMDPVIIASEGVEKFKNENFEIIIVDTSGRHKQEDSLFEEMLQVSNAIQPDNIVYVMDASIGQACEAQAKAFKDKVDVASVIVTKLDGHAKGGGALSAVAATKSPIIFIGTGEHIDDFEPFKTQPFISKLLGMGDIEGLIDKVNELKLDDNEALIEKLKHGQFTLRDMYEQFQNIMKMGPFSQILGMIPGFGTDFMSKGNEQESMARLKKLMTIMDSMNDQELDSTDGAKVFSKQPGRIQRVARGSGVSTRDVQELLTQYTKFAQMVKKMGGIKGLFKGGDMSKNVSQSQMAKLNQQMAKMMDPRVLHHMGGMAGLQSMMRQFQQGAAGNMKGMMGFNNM
Sequence of UniProt Q9DCZ4 (Q9DCZ4 whole entry): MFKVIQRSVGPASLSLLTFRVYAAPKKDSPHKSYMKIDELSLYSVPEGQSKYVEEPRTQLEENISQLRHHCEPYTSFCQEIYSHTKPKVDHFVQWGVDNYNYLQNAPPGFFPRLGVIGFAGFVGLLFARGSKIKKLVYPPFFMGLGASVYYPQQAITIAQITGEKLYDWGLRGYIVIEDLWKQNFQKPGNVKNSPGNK
Sequence of UniProt Q9D0I9 (Q9D0I9 whole entry): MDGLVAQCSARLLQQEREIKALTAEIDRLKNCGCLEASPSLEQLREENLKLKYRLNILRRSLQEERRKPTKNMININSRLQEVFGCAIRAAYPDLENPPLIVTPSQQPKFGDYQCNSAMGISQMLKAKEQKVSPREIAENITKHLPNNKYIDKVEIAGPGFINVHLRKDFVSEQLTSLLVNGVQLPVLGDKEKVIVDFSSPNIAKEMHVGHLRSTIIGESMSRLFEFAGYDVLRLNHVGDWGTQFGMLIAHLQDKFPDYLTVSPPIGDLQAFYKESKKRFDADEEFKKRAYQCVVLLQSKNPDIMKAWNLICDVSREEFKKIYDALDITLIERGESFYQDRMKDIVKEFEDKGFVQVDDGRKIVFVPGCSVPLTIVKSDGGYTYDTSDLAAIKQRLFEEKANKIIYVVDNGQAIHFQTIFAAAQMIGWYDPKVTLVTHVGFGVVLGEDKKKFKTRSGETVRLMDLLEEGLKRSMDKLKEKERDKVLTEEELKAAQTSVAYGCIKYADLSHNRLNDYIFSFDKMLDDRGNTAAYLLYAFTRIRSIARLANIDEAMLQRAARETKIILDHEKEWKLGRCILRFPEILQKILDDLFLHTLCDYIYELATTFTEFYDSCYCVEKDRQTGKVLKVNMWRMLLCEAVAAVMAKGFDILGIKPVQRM
Sequence of UniProt Q9DCN1 (Q9DCN1 whole entry): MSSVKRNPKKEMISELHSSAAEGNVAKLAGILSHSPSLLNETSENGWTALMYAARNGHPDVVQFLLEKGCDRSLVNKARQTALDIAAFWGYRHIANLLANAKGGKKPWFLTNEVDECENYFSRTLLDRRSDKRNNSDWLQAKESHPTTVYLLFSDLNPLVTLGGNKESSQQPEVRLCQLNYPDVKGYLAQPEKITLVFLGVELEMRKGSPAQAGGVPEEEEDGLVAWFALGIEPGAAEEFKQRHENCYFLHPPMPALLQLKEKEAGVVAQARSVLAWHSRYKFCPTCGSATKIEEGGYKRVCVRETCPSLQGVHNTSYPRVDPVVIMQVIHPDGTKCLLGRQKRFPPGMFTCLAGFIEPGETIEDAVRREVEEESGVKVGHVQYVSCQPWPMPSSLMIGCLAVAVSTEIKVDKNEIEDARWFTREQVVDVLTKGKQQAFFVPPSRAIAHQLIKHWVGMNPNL
Sequence of UniProt P09813 (P09813 whole entry): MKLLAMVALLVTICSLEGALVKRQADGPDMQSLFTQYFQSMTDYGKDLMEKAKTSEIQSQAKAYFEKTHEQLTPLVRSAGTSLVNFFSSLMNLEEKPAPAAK
Sequence of UniProt O35493 (O35493 whole entry, looked up): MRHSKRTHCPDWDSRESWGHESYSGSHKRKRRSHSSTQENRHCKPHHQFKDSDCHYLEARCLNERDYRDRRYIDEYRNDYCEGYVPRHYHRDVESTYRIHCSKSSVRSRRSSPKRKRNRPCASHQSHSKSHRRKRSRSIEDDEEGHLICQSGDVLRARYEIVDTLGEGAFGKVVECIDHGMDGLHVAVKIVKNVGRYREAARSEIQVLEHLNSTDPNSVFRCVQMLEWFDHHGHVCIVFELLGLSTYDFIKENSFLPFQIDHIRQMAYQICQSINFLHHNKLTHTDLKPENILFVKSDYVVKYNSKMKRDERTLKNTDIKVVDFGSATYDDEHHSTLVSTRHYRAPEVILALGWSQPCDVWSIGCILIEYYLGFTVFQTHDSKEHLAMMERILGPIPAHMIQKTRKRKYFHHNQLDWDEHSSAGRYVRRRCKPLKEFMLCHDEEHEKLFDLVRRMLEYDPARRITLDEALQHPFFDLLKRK
Sequence of UniProt O88351 (O88351 whole entry): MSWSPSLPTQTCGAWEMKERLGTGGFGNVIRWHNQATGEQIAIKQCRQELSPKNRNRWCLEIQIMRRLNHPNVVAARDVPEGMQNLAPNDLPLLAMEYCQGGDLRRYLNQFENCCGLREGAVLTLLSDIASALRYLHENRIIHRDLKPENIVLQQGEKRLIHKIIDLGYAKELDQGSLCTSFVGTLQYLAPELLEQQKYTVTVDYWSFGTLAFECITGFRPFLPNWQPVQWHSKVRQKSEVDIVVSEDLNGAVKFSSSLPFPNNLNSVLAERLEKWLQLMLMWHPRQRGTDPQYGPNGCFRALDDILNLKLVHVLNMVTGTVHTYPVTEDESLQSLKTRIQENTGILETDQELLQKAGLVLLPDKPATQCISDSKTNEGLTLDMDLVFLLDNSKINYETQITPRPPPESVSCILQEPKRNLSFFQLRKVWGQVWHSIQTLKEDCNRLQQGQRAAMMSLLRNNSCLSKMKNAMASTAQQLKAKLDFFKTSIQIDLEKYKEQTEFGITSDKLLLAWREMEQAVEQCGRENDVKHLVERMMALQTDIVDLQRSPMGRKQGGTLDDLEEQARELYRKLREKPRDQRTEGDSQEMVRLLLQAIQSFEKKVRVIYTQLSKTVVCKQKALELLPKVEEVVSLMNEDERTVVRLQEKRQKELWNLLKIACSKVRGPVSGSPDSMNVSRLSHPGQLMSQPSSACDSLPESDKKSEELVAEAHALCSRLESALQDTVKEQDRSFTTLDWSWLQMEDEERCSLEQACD
Sequence of UniProt Q61694 (Q61694 whole entry): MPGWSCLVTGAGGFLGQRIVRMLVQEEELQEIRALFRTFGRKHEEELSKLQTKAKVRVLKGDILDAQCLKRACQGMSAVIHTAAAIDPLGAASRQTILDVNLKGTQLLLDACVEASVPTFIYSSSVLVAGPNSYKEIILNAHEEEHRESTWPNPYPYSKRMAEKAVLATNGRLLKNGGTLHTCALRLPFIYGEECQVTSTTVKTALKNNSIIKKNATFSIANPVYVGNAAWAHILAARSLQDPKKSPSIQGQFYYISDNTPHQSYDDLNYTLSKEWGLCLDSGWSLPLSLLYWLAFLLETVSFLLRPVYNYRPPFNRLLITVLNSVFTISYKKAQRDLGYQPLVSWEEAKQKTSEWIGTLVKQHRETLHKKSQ

Question: For “UniProt P09813 (peptide sequence: THEQLTPLVR, peptide start residue: 68)”, which log2 fold change is on record?
Answer: The log2 fold change was 0.46.

Question: With “UniProt O54988 (peptide sequence: WSSNFKDFLR, peptide start residue: 261)” as the target, how does the log2 fold change read?
Answer: The log2 fold change was -3.04.

Question: For “UniProt O35493 (peptide sequence: ILGPIPAHMIQK, peptide start residue: 392)”, which log2 fold change is on record?
Answer: The log2 fold change was -2.87.

Question: “UniProt O88351 (peptide sequence: DLKPENIVLQQGEKR, peptide start residue: 145)” was tested. Which log2 fold change did it give?
Answer: Its log2 fold change is -0.744.

Question: Which log2 fold change does the source give for “UniProt Q04899 (peptide sequence: HANIVTLHDLIHTDR, peptide start residue: 176)” here?
Answer: Its log2 fold change is -3.35.

Question: With “UniProt Q9DCZ4 (peptide sequence: TQLEENISQLR, peptide start residue: 58)” as the target, how does the log2 fold change read?
Answer: The log2 fold change was 0.253.

Question: With “UniProt Q9DCN1 (peptide sequence: AIAHQLIK, peptide start residue: 446)” as the target, how does the log2 fold change read?
Answer: Its log2 fold change is -0.997.

Question: “UniProt Q61694 (peptide sequence: EIILNAHEEEHR, peptide start residue: 136)” was tested. Which log2 fold change did it give?
Answer: The log2 fold change was -0.448.

Question: With “UniProt Q99MK8 (peptide sequence: DLKPANILLDEHGHVR, peptide start residue: 317)” as the target, how does the log2 fold change read?
Answer: Its log2 fold change is -0.735.

Question: Which log2 fold change does the source give for “UniProt P14576 (peptide sequence: SAIDLEEMASGLNKRK, peptide start residue: 58)” here?
Answer: The log2 fold change was 0.95.

Question: With “UniProt Q9D0I9 (peptide sequence: GFDILGIKPVQR, peptide start residue: 648)” as the target, how does the log2 fold change read?
Answer: The log2 fold change was 0.372.
